Source: PubChem (National Center for Advancing Translational Sciences (NCATS))
Most compounds without a hit are left out; they make up all but 19% or so of the library.
HepG2 viability: kills HepG2 cells in TGF-b inhibitor counter-screen; HepG2 CAGA-GFP viability, ATP luminescence, 18 h; Potency, µM (highest dose often 46.1 µM), for the others: at the highest dose activity change, negative = cytotoxicity, actives largely listed as cytotoxic; 410,000 tested, 0.76% active; AID 588856; note: potency is the fitted concentration of half-maximal effect
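CellTiter-Glo luminescence gave cytotoxicity after 18 hours at 37 degrees C. The cells were HepG2 CAGA-GFP in 1% FBS DMEM, stimulated with 500 pg/mL TGF-beta after compound addition. %Activity was normalised to no-cell wells (complete cell-killing) and DMSO (no toxicity), and curves were fitted and classified.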
DT40 TDP1 CPT: DT40-hTDP1 cell growth loss with CPT | chicken DT40 Tdp1-/-;hTDP1 cells + 20 nM CPT, ATP luminescence, 48 h | Potency, µM (top dose mostly 46.2 µM), for the others: top-dose activity change, negative = growth inhibition, actives largely listed as inhibitors | 420,000 tested, 12% active | AID 686979; note: potency is the fitted concentration of half-maximal effect; % is set by controls: 0 for no effect and ±100 for the full control effect; nearly all actives have a fitted effect of over 55% in size
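Chicken DT40 Tdp1-/- cells stably complemented with human TDP1 were seeded at 400 cells/well in medium containing 20 nM camptothecin, exposed to pin-transferred compounds, and grown at 37 °C for at least 48 hr. Viability was read as ATP luminescence.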
TDP1 cell noCPT: qHTS for Inhibitors of human tyrosyl-DNA phosphodiesterase 1 (TDP1): qHTS in cells in absence of CPT; DT40 Tdp1-/- hTDP1 cells, no CPT, ATP luminescence, 48 h; Potency, µM (series often up to 46.2 µM), inactives show at the top dose activity change, negative = growth inhibition, hits mostly inhibitors; 420,000 tested, 15% active; AID 686978, 2013; note: potency is the fitted concentration of half-maximal effect; % is set by controls: 0 for no effect and ±100 for the full control effect; nearly all actives have a fitted effect of over 55% in size
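Chicken DT40 Tdp1-/- cells stably complemented with human TDP1 were seeded at 400 cells/well with DMSO in place of 20 nM camptothecin. After compound pinning, cells grew at least 48 hr at 37 °C; viability read by CellTiter-Glo luminescence.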
IL-1B inflam inh: blocks inflammasome-driven IL-1 beta release | THP-1 LPS/ATP IL-1B secretion, AlphaLISA, 16 h; active compounds read low | activity change, % at 57.5 µM | 360,000 tested, 4.7% active; in the data active = activity change below about -50%; inconclusive = mostly about -30% to -49%; note: % is set by controls: 0 for no effect and ±100 for the full control effect
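THP-1 cells pretreated 1 hr with compounds (up to 57.5 uM final), then stimulated with LPS (250 ng/mL final) plus ATP (1.25 mM final); secreted IL-1B measured by AlphaLISA after 16 hr, decreased signal indicating inhibition.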
TDP1 inh: TDP1 (human) enzyme inhibition. Q9NUW8. recombinant TDP1, AlphaScreen DNA substrate cleavage. Potency, µM (series often up to 130 µM), for inactives: top-dose activity change, negative = inhibition, actives largely listed as inhibitors. 350,000 tested, 0.28% active. AID 485290; note: potency is the fitted concentration of half-maximal effect; % is set by controls: 0 for no effect and ±100 for the full control effect; nearly all actives have a fitted effect of over 40% in size
Target sequence (Q9NUW8 whole entry, looked up): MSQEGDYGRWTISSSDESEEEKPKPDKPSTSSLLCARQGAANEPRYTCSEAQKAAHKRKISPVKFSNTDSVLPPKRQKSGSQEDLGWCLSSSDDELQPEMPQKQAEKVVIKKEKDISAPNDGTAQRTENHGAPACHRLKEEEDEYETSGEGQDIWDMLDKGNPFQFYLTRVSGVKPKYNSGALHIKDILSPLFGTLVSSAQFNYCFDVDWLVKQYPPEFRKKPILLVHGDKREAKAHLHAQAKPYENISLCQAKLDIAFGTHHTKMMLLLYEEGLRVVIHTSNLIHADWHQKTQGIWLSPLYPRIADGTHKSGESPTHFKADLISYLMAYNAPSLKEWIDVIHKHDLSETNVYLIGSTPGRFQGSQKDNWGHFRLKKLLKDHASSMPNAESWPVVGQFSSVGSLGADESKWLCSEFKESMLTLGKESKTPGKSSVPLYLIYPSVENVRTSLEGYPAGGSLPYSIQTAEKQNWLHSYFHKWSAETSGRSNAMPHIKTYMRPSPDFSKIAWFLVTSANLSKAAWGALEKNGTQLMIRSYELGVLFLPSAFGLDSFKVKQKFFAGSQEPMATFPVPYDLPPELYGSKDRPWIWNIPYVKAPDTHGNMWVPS
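Signal: AlphaScreen proximity between streptavidin donor and anti-FITC acceptor beads on intact substrate. Reaction: Tdp1 1 nM, substrate 15 nM final, 5 min RT after 15 min compound preincubation.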
TGFb SMAD3 inh: inhibitors of TGF-b signaling; HepG2 CAGA-GFP TGF-b/SMAD3 reporter, GFP fluorescence, 18 h; TGF-beta stimulated, 500 pg/mL final; Potency, µM (series often up to 46.1 µM), for the others: at the highest dose activity, negative = inhibition, hits mostly inhibitors; 410,000 tested, 1.2% active; note: potency is the fitted concentration of half-maximal effect; % is set by controls: 0 for no effect and ±100 for the full control effect; nearly all actives have a fitted effect of over 65% in size
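Read-out: total well GFP (ex488/em500-530) summed from mean per-cell fluorescence. Cells: HEPG2 CAGA-GFP, 1% FBS DMEM, 18 h at 37 degrees C with 500 pg/mL final TGF-beta. Unstimulated wells served as the full-inhibition control; stimulated DMSO wells = 0%.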
* hit, by the source's call; i = inactive; ? = inconclusive; . = no result given; [ ] = remark or other dose. Unless noted, calls come from the whole dose curve; as a rule, active = well fitted curve in the direction sought with a large enough effect; inconclusive = small, poorly fitted or top-dose-only effect, or another doubt; inactive = no such curve, though single readings can be large; an effect the other way counts as inactive or inconclusive.

SMILES	HepG2 viability	DT40 TDP1 CPT	TDP1 cell noCPT	IL-1B inflam inh	TDP1 inh	TGFb SMAD3 inh
CC(=O)c1ccc(NC(=O)Nc2ccc(S(=O)(=O)N3CCCC3)cc2)cc1	-46.4%	?	14.6µM*	-108.3*	4.7%	-13.2%
CCCN(CCC)CCNC(=O)c1cc2c(-c3ccccc3F)nn(C)c2s1	-22.4%	?	?	-91.8*	4.7%	?
Cc1ccc(C2N(c3ccc(Cl)cc3)C(=O)N3CCCN23)cc1 (configuration not stated)	-37.5%	?	14.6µM*	-14.9	2.9%	2.0%
CCOc1ccc(C(=O)NCCc2csc(-c3ccc(C(F)(F)F)cc3)n2)cc1OCC	-1.4%	?	14.6µM*	.	-1.1%	0.0%
O=C(CC1C[C@H](C(=O)N2CCOCC2)[C@@]2(CCC3CCCC3)c3[nH]c4ccccc4c3CCN2C1=O)NCCN1CCOCC1 (some centres not stated)	11.0%	?	?	-14.7	-0.9%	-0.4%
Cn1cnc2cc(NCc3ccccc3Cl)ccc21	2.7%	-18.2%	-16.5%	10.1	.	0.0%
CN(CC(=O)Nc1ccc(Cl)c(C(F)(F)F)c1)C(=O)C1CSC2(C)CCC(=O)N12 (configuration not stated)	-21.3%	?	18.4µM*	-2.6	-0.7%	-25.9%
CSc1ccc(CNC(=O)C2CCCN(S(=O)(=O)N(C)c3ccc(F)cc3)C2)cc1 (configuration not stated)	-22.4%	23.1µM*	20.6µM*	.	4.9%	4.47µM*
COc1ccc(CNS(=O)(=O)c2ccc(-c3ccc(=O)[nH]n3)s2)cc1OC	-1.6%	?	10.2%	24.5	-1.5%	-0.3%
COc1ccccc1Nc1cc(C(=O)NCCCN2CCOCC2)c2ccccc2n1	-5.1%	5.2%	?	-4.6	-1.2%	-11.3%
Cc1cccc(-c2cccc(C(=O)N3CCc4c(cnc(C)c4CNC(=O)c4cncs4)C3)c2)c1	.	-5.3%[9.04 µM]	?	.	.	.
CCN(c1ccccc1C)S(=O)(=O)c1nnc(NC(=O)c2ccccc2C)s1	-36.0%	?	18.4µM*	.	6.5%	?
COc1cc2cc(C(=O)NCCc3c[nH]c4ccccc34)c(N)nc2cc1OC	.	?	16.4µM*	?	.	.
O=C(NC1CC1)c1ccc(-c2cnc3cccnn23)cc1	0.3%	?	?	4.6	.	15.1%
N#CCCN1CCC(NC(=O)OCc2ccccc2)CCC1=O (configuration not stated)	-10.6%	-0.7%	-1.6%	40.4	.	-1.3%
Cc1ccccc1C(=O)N1CCc2c(cnc(C)c2CNC(=O)CN2CCCCC2)C1	.	2.8%	-11.3%	.	.	.
O=C1C=C(c2ccccc2)C[C@H](c2cccs2)[C@H]1n1nnc([N+](=O)[O-])n1	1.6%	6.51µM*	5.8µM*	-73.0*	5.6%	-31.1%
CCOC(=O)/C(C#N)=C/c1c(Oc2cccc(C)c2)nc2c(C)cccn2c1=O	-0.8%	?	-17.3%	10.5	2.7%	-2.3%
O=C(Nc1ccc2oc(=O)ccc2c1)c1ccc(-c2ccccc2[N+](=O)[O-])o1	-1.2%	1.1%	?	22.6	.	19.9%
CC(C)Cn1c(CCCNC(=O)c2ccco2)nc2ccccc21	6.8%	-64.7%	?	0.0	6.0%	2.3%
O=C1c2ccccc2C(=O)N1Cc1ccccn1	-1.3%	4.5%	0.4%	-8.7	2.1%	11.3%
CCCCCCC/C=C/C1=CC2(C)CC1(C)C(CCCCCCC)CC2=O (configuration not stated)	.	.	.	.	-5.8%[21 µM]	.
Cc1cc(N2CCN(C)CC2)nc2ccc(NC(=S)N3CCN(c4ccc(F)cc4)CC3)cc12	-58.4%	?	10.3µM*	211.5	-2.6%	-1.3%
Cc1ccc(CNC(=O)Nc2ccccc2)c(C)c1	3.6%	5.5%	-20.0%	0.0	0.0%	3.2%
Nc1ccc2c(c1Cl)C(=O)c1ccc(N)c(Cl)c1C2=O	-15.5%	2.2%	?	-19.5	3.55µM*	-15.6%
SMILES	HepG2 viability	DT40 TDP1 CPT	TDP1 cell noCPT	IL-1B inflam inh	TDP1 inh	TGFb SMAD3 inh
O=C(CCC1CCCN(C(=O)c2ccco2)C1)NCc1ccccc1F (configuration not stated)	0.8%	18.4µM*	?	24.0	0.0%	2.6%
CCc1ccc(NC(=O)C(CC)n2c(=O)c(C(F)(F)F)nc3ccccc32)cc1 (configuration not stated)	-0.8%	?	?	.	0.0%	4.3%
Clc1ccccc1-c1nc(NCc2cccnc2)c2ccccc2n1	.	-1.6%	-9.3%	.	.	.
Cc1ccc(NC(=O)Nc2cccnc2)cc1NC(=O)Nc1cccnc1	16.6%	13µM*	9.2µM*	-3.7	2.9%	-8.1%
CC(=O)Nc1cc(C(=O)Nc2ccc3c(c2)N(C)C(=O)c2ccccc2S3)ccc1C	-1.5%	1.64µM*	0.92µM*	.	-1.5%	?
O=C(NC1CCN(Cc2ccccc2)CC1)c1ccc2c(c1)OCCCO2	6.9%	-9.7%	-20.2%	4.1	3.7%	8.2%
O=C(COC(=O)c1cc([N+](=O)[O-])ccc1N1CCCC1)Nc1ccccc1OC(F)F	7.9%	?	16.4µM*	-4.2	2.0%[0.505 µM]	-19.3%
COc1cccc(CNC(=O)Cn2c(SCC(=O)Nc3ccc(C)c(C)c3)nc3ccccc32)c1	-78.1%	?	?	.	3.8%	?
COc1ccc(C(=O)c2cc(OC)c(OC)c(OC)c2)cc1OC	-26.7%	4.61µM*	2.59µM*	43.3	.	-30.9%
CCc1ccc(N=Nc2ccc(O)c3[nH]cnc23)cc1	-41.4%	?	23.1µM*	-3.0	2.9%	4.8%
CCOC(=O)c1sc(NC(=O)c2cc3n(n2)C(C(F)(F)F)CC(c2cccs2)N3)c(C(=O)OCC)c1C (configuration not stated)	3.8%	?	13µM*	-14.2	-3.9%	2.3%
CCOC(=O)c1c(C)[nH]c(C)c1S(=O)(=O)N1CCN(c2ccc(Cl)cc2)CC1	-32.2%	?	?	.	7.6%	-39.7%
N#CC1=C(N)N(c2ccc(F)cc2)C2=C(C1c1ccc(O)cc1)S(=O)(=O)CC2 (configuration not stated)	1.6%	20.6µM*	?	-0.4	12.5%	6.6%
COc1ccc(-c2cnnn2-c2ccc(NC(=O)c3ccccc3OC)cc2)cc1	-9.2%	20.6µM*	?	.	13.0%	?
COc1ccc(C(=O)N(Cc2sccc2C)C2CCS(=O)(=O)C2)cc1Cl (configuration not stated)	-29.4%	?	18.4µM*	.	8.6%	.
COC(=O)CN1C(=O)C(O)(CC(=O)c2ccccc2)c2ccccc21 (configuration not stated)	-1.6%	?	?	-2.4	2.4%	17.7%
O=C(NCCCN1CCOCC1)c1ccc2c(c1)N(Cc1c(F)cccc1Cl)C(=O)c1ccccc1S2	-34.2%	?	?	-52.3*	6.6%	?
CCN1C(=NCCCOC(C)C)N[C@@H](CCc2ccccc2)[C@H](C(=O)NCCCOC(C)C)[C@H]1C	-28.7%	1.84µM*	1.64µM*	-58.2*	0.9%	?
Cc1ccc(N=Cc2c(O)n(-c3cc(Cl)ccc3N3CCOCC3)c(=O)c3ccccc23)cc1C	-15.5%	7.31µM*	6.51µM*	?	6.8%	1.0%
